Compounds without any hit were thinned out: in the full panel of roughly 79,000, 15% have a hit. A number with no mark means an inactive call. The source made the active and inactive calls. No stated cut-off is given here; in the data, active means growth inhibition above about 70%; inactive means the rest.
Assays:
[1] = NCI Yeast Anticancer Drug Screen. Data for the wt1 strain (AID 149);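 further: 0% = growth of vehicle-treated wt1 cultures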; settings: S. cerevisiae wt1 strain (SPY 50644) growth inhibition, hits give high values
How it was run: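 Compounds are added to wt1 yeast cultures. Growth is then measured. Inhibition is expressed relative to vehicle-treated controls.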

[2] = NCI Yeast Anticancer Drug Screen. Data for the rad50EPP+ strain (AID 151);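 further: 0% = growth of vehicle-treated control cultures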; settings: S. cerevisiae rad50 mutant strain, hits give high values
How it was run: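 Exposing the rad50EPP+ strain to each compound, growth was compared with vehicle-only cultures to give inhibition.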

[3] = NCI Yeast Anticancer Drug Screen. Data for the mgt1 strain (AID 153); settings: S. cerevisiae mgt1 mutant growth inhibition, hits give high values
How it was run: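 Genetically defined yeast (mgt1) treated with compound; inhibition of growth expressed against vehicle-treated controls.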

[4] = NCI Yeast Anticancer Drug Screen. Data for the rad50 strain (AID 155);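 further: 0% = growth of vehicle-only cultures of the same strain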; settings: S. cerevisiae rad50 strain growth inhibition, hits give high values
How it was run: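 Inhibition values express reduced yeast growth in compound-treated cultures relative to vehicle-treated controls.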

[5] = NCI Yeast Anticancer Drug Screen. Data for the mec2-1 strain (AID 157); settings: S. cerevisiae mec2-1 strain, hits give high values
How it was run: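 Readout is yeast growth inhibition, normalised to vehicle-treated controls, in the mec2-1 strain exposed to compound.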

[6] = NCI Yeast Anticancer Drug Screen. Data for the rad14 strain (AID 159);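 further: 0% = growth of vehicle-treated control cultures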; settings: S. cerevisiae rad14 strain growth inhibition, hits give high values
How it was run: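 A mutant yeast strain defective in DNA damage repair is treated with compound; inhibition of its growth is scored against untreated, vehicle-exposed cultures.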

[7] = NCI Yeast Anticancer Drug Screen. Data for the sgs1 mgt1 strain (AID 161);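 further: 0% = growth of cultures given vehicle only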; settings: S. cerevisiae sgs1 mgt1 strain, hits give high values
How it was run: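 Growth of a repair-deficient yeast mutant was monitored after compound treatment and expressed as inhibition relative to vehicle-treated cultures.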

[8] = NCI Yeast Anticancer Drug Screen. Data for the CLN2oe strain (AID 163);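 further: 0% = growth of vehicle-only control cultures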; settings: S. cerevisiae CLN2oe strain, hits give high values
How it was run: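 Values reflect how much compound exposure reduced yeast growth, referenced to vehicle-exposed cells. Assay organism is a strain with a defined genetic change affecting cell-cycle control.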

[9] = NCI Yeast Anticancer Drug Screen. Data for the cln2 rad14 strain (AID 165);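 further: 0% = growth equal to vehicle treated cultures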; settings: S. cerevisiae cln2 rad14 strain, hits give high values
How it was run: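 Relative to vehicle controls, growth inhibition of compound-treated cln2 rad14 yeast was recorded.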

[10] = NCI Yeast Anticancer Drug Screen. Data for the bub3 strain (AID 167); settings: S. cerevisiae bub3 mutant strain, hits give high values
How it was run: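 Steps: expose the mutant yeast strain to compound; grow alongside vehicle-treated cultures; measure growth; express inhibition against the vehicle cultures.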

[11] = NCI Yeast Anticancer Drug Screen. Data for the wt2 strain (AID 169);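 further: 0% = growth of vehicle-treated yeast cultures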; settings: S. cerevisiae wt2 strain growth inhibition, hits give high values
How it was run: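 Values express reduction in yeast growth under compound treatment, referenced to vehicle-treated cells.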

[12] = NCI Yeast Anticancer Drug Screen. Data for the mlh1 strain (AID 171);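 further: 0% = growth of vehicle-treated control cultures of the same strain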; settings: S. cerevisiae mlh1 strain growth inhibition, hits give high values
How it was run: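 Steps: expose the defined-mutant yeast strain to compound; expose a parallel culture to vehicle; measure growth; express compound effect as inhibition relative to the vehicle culture.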

[13] = NCI Yeast Anticancer Drug Screen. Data for the sgs1 strain (AID 173);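 further: 0% = growth of vehicle-only control cultures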; settings: S. cerevisiae sgs1 mutant, hits give high values
How it was run: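 Treat defined-mutant yeast with compound; measure growth; calculate inhibition relative to vehicle-treated cells.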

[14] = NCI Yeast Anticancer Drug Screen. Data for the mlh1 rad18 strain (AID 175); settings: S. cerevisiae mlh1 rad18 strain growth inhibition, hits give high values
How it was run: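 Test agents were incubated with a yeast strain of defined genotype (DNA damage repair defect). Inhibition of growth was derived by comparison with vehicle-exposed cultures.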

[15] = NCI Yeast Anticancer Drug Screen. Data for the rad18 strain (AID 177); settings: S. cerevisiae rad18 mutant growth inhibition, hits give high values
How it was run: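 A genetically defined yeast mutant impaired in DNA damage repair was treated with test compounds, then its growth was measured against cultures receiving vehicle alone.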

[16] = at 5.0 µM (retest, dose inferred, filed as 0.5)
[17] = at 50.0 µM (retest, dose inferred, filed as 5.0)

For `OC(c1ccc(F)cc1)(c1ccc(F)cc1)C1CC1`, which growth inhibition ([1]; at 1.2 µM) is on record?
The growth inhibition was -38%.

And the growth inhibition ([1]; at 3.7 µM)?
Its growth inhibition is -33%.

What about the growth inhibition ([1]; at 11.0 µM) of the same molecule?
The growth inhibition was -36%.

And the growth inhibition ([1]; at 33.0 µM)?
The growth inhibition was -27%.

What about the growth inhibition ([1]; at 100.0 µM) of the same molecule?
The growth inhibition was 90% (active).

What about the growth inhibition ([2]; at 1.2 µM) of the same molecule?
The growth inhibition was -10%.

And the growth inhibition ([2]; at 3.7 µM)?
The growth inhibition was -17%.

And the growth inhibition ([2]; at 11.0 µM)?
The growth inhibition was -35%.

What about the growth inhibition ([2]; at 33.0 µM) of the same molecule?
The growth inhibition was -26%.

And the growth inhibition ([2]; at 100.0 µM)?
The growth inhibition was 11%.

What about the growth inhibition ([3]; at 1.2 µM) of the same molecule?
Its growth inhibition is -36%.

And the growth inhibition ([3]; at 3.7 µM)?
The growth inhibition was -47%.

And the growth inhibition ([3]; at 11.0 µM)?
Its growth inhibition is -47%.

What about the growth inhibition ([3]; at 33.0 µM) of the same molecule?
Its growth inhibition is -51%.

And the growth inhibition ([3]; at 100.0 µM)?
Its growth inhibition is 20%.

And the growth inhibition ([4]; at 1.2 µM)?
Its growth inhibition is -31%.

What about the growth inhibition ([4]; at 3.7 µM) of the same molecule?
Its growth inhibition is -32%.

And the growth inhibition [4, 16]?
Its growth inhibition is 59%.

And the growth inhibition ([4]; at 11.0 µM)?
Its growth inhibition is -26%.

And the growth inhibition ([4]; at 33.0 µM)?
The growth inhibition was 32%.

And the growth inhibition [4, 17]?
The growth inhibition was 99% (active).

What about the growth inhibition ([4]; at 50.0 µM) of the same molecule?
Its growth inhibition is 62.9%.

And the growth inhibition ([4]; at 100.0 µM)?
Its growth inhibition is 94% (active).

What about the growth inhibition ([5]; at 1.2 µM) of the same molecule?
Its growth inhibition is -87%.

What about the growth inhibition ([5]; at 3.7 µM) of the same molecule?
The growth inhibition was -42%.

And the growth inhibition [5, 16]?
Its growth inhibition is 68%.

What about the growth inhibition ([5]; at 11.0 µM) of the same molecule?
The growth inhibition was -67%.

And the growth inhibition ([5]; at 33.0 µM)?
The growth inhibition was -32%.

And the growth inhibition [5, 17]?
The growth inhibition was 100% (active).

What about the growth inhibition ([5]; at 50.0 µM) of the same molecule?
Its growth inhibition is 40.1%.

What about the growth inhibition ([5]; at 100.0 µM) of the same molecule?
Its growth inhibition is 95% (active).

What about the growth inhibition ([6]; at 1.2 µM) of the same molecule?
The growth inhibition was -18%.

What about the growth inhibition ([6]; at 3.7 µM) of the same molecule?
The growth inhibition was -18%.

What about the growth inhibition ([6]; at 11.0 µM) of the same molecule?
The growth inhibition was -7%.

What about the growth inhibition ([6]; at 33.0 µM) of the same molecule?
The growth inhibition was 8%.

What about the growth inhibition ([6]; at 100.0 µM) of the same molecule?
Its growth inhibition is 97% (active).

What about the growth inhibition [7, 16] of the same molecule?
Its growth inhibition is -4%.

What about the growth inhibition [7, 17] of the same molecule?
The growth inhibition was 77% (active).

What about the growth inhibition ([7]; at 50.0 µM) of the same molecule?
The growth inhibition was 51.4%.

What about the growth inhibition ([8]; at 1.2 µM) of the same molecule?
The growth inhibition was -16%.

What about the growth inhibition ([8]; at 3.7 µM) of the same molecule?
Its growth inhibition is -3%.

And the growth inhibition ([8]; at 11.0 µM)?
Its growth inhibition is -9%.

What about the growth inhibition ([8]; at 33.0 µM) of the same molecule?
Its growth inhibition is -8%.

And the growth inhibition ([8]; at 100.0 µM)?
Its growth inhibition is 93% (active).

What about the growth inhibition [9, 16] of the same molecule?
Its growth inhibition is 41%.

What about the growth inhibition [9, 17] of the same molecule?
Its growth inhibition is 73% (active).

What about the growth inhibition ([9]; at 50.0 µM) of the same molecule?
Its growth inhibition is 28.9%.

And the growth inhibition ([10]; at 1.2 µM)?
Its growth inhibition is -32%.

What about the growth inhibition ([10]; at 3.7 µM) of the same molecule?
The growth inhibition was -27%.

And the growth inhibition [10, 16]?
Its growth inhibition is 20%.

And the growth inhibition ([10]; at 11.0 µM)?
The growth inhibition was -13%.

What about the growth inhibition ([10]; at 33.0 µM) of the same molecule?
The growth inhibition was -16%.

And the growth inhibition [10, 17]?
The growth inhibition was 81% (active).

And the growth inhibition ([10]; at 50.0 µM)?
The growth inhibition was 64.8%.

What about the growth inhibition ([10]; at 100.0 µM) of the same molecule?
The growth inhibition was 96% (active).

And the growth inhibition ([11]; at 1.2 µM)?
The growth inhibition was -25%.

What about the growth inhibition ([11]; at 3.7 µM) of the same molecule?
The growth inhibition was -25%.

What about the growth inhibition ([11]; at 11.0 µM) of the same molecule?
Its growth inhibition is -5%.

And the growth inhibition ([11]; at 33.0 µM)?
Its growth inhibition is -28%.

What about the growth inhibition ([11]; at 100.0 µM) of the same molecule?
Its growth inhibition is 87% (active).

What about the growth inhibition ([12]; at 1.2 µM) of the same molecule?
The growth inhibition was -39%.

And the growth inhibition ([12]; at 3.7 µM)?
The growth inhibition was -64%.

And the growth inhibition ([12]; at 11.0 µM)?
Its growth inhibition is -66%.

What about the growth inhibition ([12]; at 33.0 µM) of the same molecule?
The growth inhibition was -42%.

And the growth inhibition ([12]; at 100.0 µM)?
Its growth inhibition is 92% (active).

And the growth inhibition ([13]; at 1.2 µM)?
Its growth inhibition is -62%.

And the growth inhibition ([13]; at 3.7 µM)?
Its growth inhibition is -43%.

And the growth inhibition ([13]; at 11.0 µM)?
The growth inhibition was -52%.

And the growth inhibition ([13]; at 33.0 µM)?
Its growth inhibition is -42%.

And the growth inhibition ([13]; at 100.0 µM)?
The growth inhibition was 86% (active).

What about the growth inhibition [14, 16] of the same molecule?
Its growth inhibition is 67%.

What about the growth inhibition [14, 17] of the same molecule?
The growth inhibition was 100% (active).

What about the growth inhibition ([14]; at 50.0 µM) of the same molecule?
The growth inhibition was 64%.

And the growth inhibition ([15]; at 1.2 µM)?
Its growth inhibition is -8%.

And the growth inhibition ([15]; at 3.7 µM)?
Its growth inhibition is -11%.

And the growth inhibition ([15]; at 11.0 µM)?
The growth inhibition was -21%.

What about the growth inhibition ([15]; at 33.0 µM) of the same molecule?
Its growth inhibition is 46%.

What about the growth inhibition ([15]; at 100.0 µM) of the same molecule?
The growth inhibition was 95% (active).

Reference: PubChem BioAssay (NCI)
